Laboratory results from PubChem BioAssay AID1159580 (chemical genetic matrix, 2015).
Screen size: about 5,500 compounds; about 2,000 (36%) were called active. Roughly 18% stayed inconclusive and do not appear here. Rule as the data show it: active = normalized growth mostly below about 0.91 (no sharp cut-off); inconclusive = no clear call, values can overlap the other calls; inactive = mostly above about 0.92. Some of the results follow.

Experiment: chemical genetic growth profiling, strain panel (AID 1159580);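 also: tested at 20 µM; growth read once vehicle control cultures reached saturation at 30 °C; 1 = growth at the plate median or of vehicle wells; lower values mean less growth of the strain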
Settings: S. cerevisiae deletion strains, growth OD

Measured: normalized growth

NC(=NC(=O)c1ccc(Cl)cc1)c1cccs1
inactive: locus YAR019C, strain CDC15, stronger effect = lower value 0.944 | locus YBL105C, strain PKC1, stronger effect = lower value 0.964 | locus YBR135W, strain CKS1, stronger effect = lower value 0.95 | locus YBR136W, strain MEC1, stronger effect = lower value 0.949 | locus YBR160W, strain CDC28, stronger effect = lower value 0.951 | locus YDL017W, strain CDC7, stronger effect = lower value 0.964 | locus YDL028C, strain MPS1, stronger effect = lower value 0.933 | locus YDL101C, strain DUN1, stronger effect = lower value 0.969 | locus YDL108W, strain KIN28, stronger effect = lower value 0.946 | locus YDL132W, strain cdc53, stronger effect = lower value 0.951 | locus YDL214C, strain PRR2, stronger effect = lower value 0.8 | locus YDR052C, strain DBF4, stronger effect = lower value 0.96 | locus YDR054C, strain cdc34, stronger effect = lower value 0.951 | locus YDR226W, strain ADK1, stronger effect = lower value 0.951 | locus YDR477W, strain SNF1, stronger effect = lower value 0.828 | locus YER123W, strain YCK3, stronger effect = lower value 0.81 | locus YER133W, strain GLC7, stronger effect = lower value 0.775 | locus YFL009W, strain cdc4, stronger effect = lower value 0.954 | locus YFL029C, strain CAK1, stronger effect = lower value 0.949 | locus YFR003C, strain YPI1, stronger effect = lower value 0.959 | locus YFR019W, strain FAB1, stronger effect = lower value 0.938 | locus YFR028C, strain CDC14, stronger effect = lower value 0.948 | locus YGR040W, strain KSS1, stronger effect = lower value 0.833 | locus YGR052W, strain FMP48, stronger effect = lower value 0.794 | locus YGR092W, strain DBF2, stronger effect = lower value 0.533 | locus YHR030C, strain SLT2, stronger effect = lower value 0.902 | locus YHR079C, strain IRE1, stronger effect = lower value 0.698 | locus YHR082C, strain KSP1, stronger effect = lower value 0.934 | locus YHR205W, strain SCH9, stronger effect = lower value 0.798 | locus YIL147C, strain SLN1, stronger effect = lower value 0.956 | locus YJL095W, strain BCK1, stronger effect = lower value 0.795 | locus YJL128C, strain PBS2, stronger effect = lower value 0.921 | locus YJL157C, strain FAR1, stronger effect = lower value 0.833 | locus YJR016C, strain ILV3, stronger effect = lower value 0.957 | locus YJR066W, strain TOR1 (second series), stronger effect = lower value 0.904 | locus YJR066W, strain TOR1, stronger effect = lower value 0.884 | locus YKL048C, strain ELM1, stronger effect = lower value 0.901 | locus YKL067W, strain YNK1, stronger effect = lower value 0.824 | locus YKL101W, strain HSL1, stronger effect = lower value 0.877 | locus YKL193C, strain SDS22, stronger effect = lower value 0.942 | locus YKL203C, strain TOR2, stronger effect = lower value 0.9 | locus YLR133W, strain CKI1, stronger effect = lower value 0.83 | locus YLR403W, strain SFP1, stronger effect = lower value 0.789 | locus YML070W, strain DAK1, stronger effect = lower value 0.774 | locus YMR001C, strain CDC5, stronger effect = lower value 0.948 | locus YMR205C, strain PFK2 (second series), stronger effect = lower value 0.836 | locus YMR277W, strain FCP1, stronger effect = lower value 0.942 | locus YNL006W, strain LST8, stronger effect = lower value 0.97 | locus YNL020C, strain ARK1, stronger effect = lower value 0.821 | locus YNL161W, strain CBK1, stronger effect = lower value 0.95 | locus YNL183C, strain NPR1, stronger effect = lower value 0.721 | locus YNL207W, strain RIO2, stronger effect = lower value 0.949 | locus YNL222W, strain SSU72, stronger effect = lower value 0.957 | locus YNL307C, strain MCK1 (second series), stronger effect = lower value 0.82 | locus YOL078W, strain AVO1, stronger effect = lower value 0.944 | locus YOL136C, strain PFK27, stronger effect = lower value 0.774 | locus YOR061W, strain CKA2, stronger effect = lower value 0.82 | locus YOR119C, strain RIO1, stronger effect = lower value 0.834 | locus YOR231W, strain MKK1, stronger effect = lower value 0.734 | locus YOR329C, strain SCD5, stronger effect = lower value 0.949 | locus YPL031C, strain PHO85, stronger effect = lower value 0.8 | locus YPL153C, strain RAD53, stronger effect = lower value 0.844 | locus YPL204W, strain HRR25, stronger effect = lower value 0.806 | locus YPL209C, strain IPL1, stronger effect = lower value 0.955 | locus YPR025C, strain CCL1, stronger effect = lower value 0.953 | locus YPR106W, strain ISR1, stronger effect = lower value 0.932 | locus YPR111W, strain DBF20, stronger effect = lower value 0.915 | strain NNK1, stronger effect = lower value 0.932 | strain TSCII, stronger effect = lower value 0.939
active: locus YLR113W, strain HOG1, stronger effect = lower value 0.607 | locus YPL256C, strain CLN2, stronger effect = lower value 0.67
